In PubChem BioAssay (NCATS):
Records with an inconclusive call do not appear. Active and inactive are the calls of the source. Calls come from the whole dose curve; as a rule, active = well fitted curve in the direction sought with a large enough effect; inconclusive = small, poorly fitted or top-dose-only effect, or another doubt; inactive = no such curve, though single readings can be large; an effect the other way counts as inactive or inconclusive.

Experiment: qHTS assay to identify small molecule inhibitors of chordoma cells - UCH-1 (AID 1259355); note: nearly all actives have a fitted effect of over 55% in size
Conditions: UCH-1 chordoma viability, CellTiter-Glo, 48 h, combination, with auranofin plus four topoisomerase inhibitors; series mostly up to 46.1 µM; activity, negative = inhibition: at the top concentration
In short: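 A 48hr growth-inhibition format: each drug tested at 15 concentrations together with added auranofin, camptothecin, doxorubicin, rubitecan and topotecan, with cell viability quantified as CellTiter-Glo luminescence.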
% is set by controls: 0 for no effect and ±100 for the full control effect; potency is the fitted concentration of half-maximal effect.

SMILES | activity, negative = inhibition | Potency
CC1=C(/C=C/C(C)=C/C=C/C(C)=C/C(=O)Oc2c(C)c(C)c3c(c2C)CC[C@@](C)(CCC[C@H](C)CCC[C@H](C)CCCC(C)C)O3)C(C)(C)CCC1 | -10% (inactive) | 
OCC1(CO)COC(C(Cl)(Cl)Cl)OC1 | -15.2% (inactive) | 
O=C(O)C1=C(CSc2nnnn2CS(=O)(=O)O)CS[C@@H]2[C@H](NC(=O)[C@H](O)c3ccccc3)C(=O)N12 | -5.25% (inactive) | 
CC(C)=CCC/C(C)=C/C=C/C(C)=C/C=C/C(C)=C/C=C/C=C(C)/C=C/C=C(C)/C=C/C=C(\C)CCC=C(C)C | -7.68% (inactive) | 
C=C(C)C1CC=C(C)CC1 (centres undefined) | -20.8% (inactive) | 
Oc1cc(O)cc(O)c1 | -21% (inactive) | 
C[C@H](NCCc1ccc(O)cc1)[C@H](O)c1ccc(O)cc1 | -7.59% (inactive) | 
CN1CCCC(CN2c3ccccc3Sc3ccccc32)C1 (centres undefined) | -18.2% (inactive) | 
OCC(O)CO | -14.3% (inactive) | 
CC(C)(C)NCC(O)CSc1nc(-c2ccc(C(N)=O)s2)cs1 (centres undefined) | -5.52% (inactive) | 
NC(=O)c1cc[n+](CC2=C(C(=O)O)N3C(=O)[C@@H](NC(=O)C(c4ccccc4)S(=O)(=O)[O-])[C@H]3SC2)cc1 (some centres undefined) | 17% [at 20.6 µM] (inactive) | 
CO/N=C(\C(=O)N[C@@H]1C(=O)N2C(C(=O)O)=C(CSc3nnnn3C)CS[C@H]12)c1csc(N)n1 | -0.199% (inactive) | 
CNCC(=O)N[C@@H](CCCN=C(N)N)C(=O)N[C@H](C(=O)N[C@@H](Cc1ccc(O)cc1)C(=O)N[C@H](C(=O)N[C@@H](Cc1cnc[nH]1)C(=O)N1CCC[C@H]1C(=O)N[C@@H](C)C(=O)O)C(C)C)C(C)C | -13.8% (inactive) | 
NC(=O)c1ccc[n+]([C@@H]2O[C@H](COP(=O)([O-])OP(=O)(O)OC[C@H]3O[C@@H](n4cnc5c(N)ncnc54)[C@H](O)[C@@H]3O)[C@@H](O)[C@H]2O)c1 | -18.8% [at 20.6 µM] (inactive) | 
CN(C)C=Nc1c(I)cc(I)c(CCC(=O)O)c1I | 0.41% (inactive) | 
CC(C)[C@@H](N)C(=O)O | -14.7% (inactive) | 
OC[C@H]1O[C@@H](O[C@H]2[C@H](O)[C@@H](O)[C@H](O)O[C@@H]2CO)[C@H](O)[C@@H](O)[C@@H]1O | -6.63% (inactive) | 
CN=C1C=CC(=C(c2ccc(N(C)C)cc2)c2ccc(N(C)C)cc2)C=C1 |  | 15.8 µM (active)
COc1cc2c(cc1OC)[C@@H](Cc1cc(OC)c(OC)c(OC)c1)[N+](C)(CCCOC(=O)CC/C=C/CCC(=O)OCCC[N+]1(C)CCc3cc(OC)c(OC)cc3[C@H]1Cc1cc(OC)c(OC)c(OC)c1)CC2 (some centres undefined) | 1.95% (inactive) | 
C=CC[N@@+]12CC[C@@]34c5ccccc5N5/C=C6/[C@H]7C[C@H]8[C@@]9(CC[N@@+]8(CC=C)C/C7=C/CO)c7ccccc7N(/C=C(/[C@@H](C[C@@H]31)/C(=C\CO)C2)[C@H]54)[C@@H]69 | 15.5% [at 20.6 µM] (inactive) | 
ClC(Cl)Cl | -15.6% (inactive) | 

Experiment: qHTS assay to identify small molecule inhibitors of chordoma cells - UCH-2 (AID 1259356)
Conditions: UCH-2 chordoma viability, CellTiter-Glo ATP luminescence, 48 h; series mostly up to 46.1 µM; activity change, negative = inhibition: at the top concentration

SMILES | activity change, negative = inhibition | Potency
CC(C)OC(=O)Nc1ccc2nc(-c3cscn3)[nH]c2c1 | -26.5% (inactive) | 
CC(C)=CCC/C(C)=C/CC/C(C)=C/CC/C=C(\C)CC/C=C(\C)CCC=C(C)C | 11% (inactive) | 
CCOC(=O)Cc1ccc(-c2ccccc2)cc1 | 3.68% (inactive) | 
CC1CCCCN1CCCOC(=O)c1ccccc1 (centres undefined) | -13% (inactive) | 
CC(=O)N=c1sc(S(N)(=O)=O)nn1C | 27.6% [at 20.6 µM] (inactive) | 
COC1[C@@H](O[C@@H]2O[C@H](C)[C@@H](O[C@H]3C[C@@](C)(O)[C@H](OC(=O)CC(C)C)[C@H](C)O3)[C@H](N(C)C)[C@H]2O)[C@@H](CC=O)C[C@@H](C)[C@@H](O)/C=C/C=C/C[C@@H](C)OC(=O)C[C@H]1OC(C)=O (some centres undefined) | -3.62% [at 20.6 µM] (inactive) | 
CC1(C)S[C@@H]2[C@H](N3C(=O)C(c4ccccc4)NC3(C)C)C(=O)N2[C@H]1C(=O)O (some centres undefined) | 1.18% (inactive) | 
OC/C=C/c1ccccc1 | 0.352% (inactive) | 
CCN(CC)CCOC(=O)c1cccnc1 | -15.7% (inactive) | 
O=C(O)Cc1nn(Cc2ccc(Br)cc2F)c(=O)c2ccccc12 | 5.67% (inactive) | 
[O-][N+](=Nc1ccccc1)c1ccccc1 | 3.08% (inactive) | 
C[C@@](Cc1ccc(O)c(O)c1)(NN)C(=O)O | -1.28% (inactive) | 
C=CC1=C(C(=O)O)N2C(=O)[C@@H](NC(=O)/C(=N/OCC(=O)O)c3csc(N)n3)[C@H]2SC1 (stereo in doubt) | -1.13% [at 20.6 µM] (inactive) | 
CC(C)(C)CC(C)(C)c1ccc(OCCO)cc1 | 3.07% (inactive) | 
CC(CNC(=O)c1cccnc1)NC(=O)c1cccnc1 (centres undefined) | 1.99% (inactive) | 
CNCC(O)c1ccc(OC(=O)C(C)(C)C)c(OC(=O)C(C)(C)C)c1 (centres undefined) | -22.4% [at 20.6 µM] (inactive) | 
CO/N=C(/C(=O)N[C@@H]1C(=O)N2C(C(=O)O)=C(COC(N)=O)CS[C@H]12)c1ccco1 | -2.44% (inactive) | 
CC1=C(/C=C/C(C)=C/C=C/C(C)=C/C(=O)Oc2c(C)c(C)c3c(c2C)CC[C@@](C)(CCC[C@H](C)CCC[C@H](C)CCCC(C)C)O3)C(C)(C)CCC1 | -18.1% (inactive) | 
OCC1(CO)COC(C(Cl)(Cl)Cl)OC1 | -0.164% (inactive) | 

SMILES | activity change, negative = inhibition | Potency
O=C(O)C1=C(CSc2nnnn2CS(=O)(=O)O)CS[C@@H]2[C@H](NC(=O)[C@H](O)c3ccccc3)C(=O)N12 | 0.119% (inactive) | 
CC(C)=CCC/C(C)=C/C=C/C(C)=C/C=C/C(C)=C/C=C/C=C(C)/C=C/C=C(C)/C=C/C=C(\C)CCC=C(C)C | -5.73% (inactive) | 
C=C(C)C1CC=C(C)CC1 (centres undefined) | 13% (inactive) | 
Oc1cc(O)cc(O)c1 | 5.72% (inactive) | 
C[C@H](NCCc1ccc(O)cc1)[C@H](O)c1ccc(O)cc1 | 1.89% (inactive) | 
CN1CCCC(CN2c3ccccc3Sc3ccccc32)C1 (centres undefined) | -5.24% (inactive) | 
OCC(O)CO | 1.11% (inactive) | 
CC(C)(C)NCC(O)CSc1nc(-c2ccc(C(N)=O)s2)cs1 (centres undefined) | -2.18% (inactive) | 
NC(=O)c1cc[n+](CC2=C(C(=O)O)N3C(=O)[C@@H](NC(=O)C(c4ccccc4)S(=O)(=O)[O-])[C@H]3SC2)cc1 (some centres undefined) | 6.09% [at 20.6 µM] (inactive) | 
CO/N=C(\C(=O)N[C@@H]1C(=O)N2C(C(=O)O)=C(CSc3nnnn3C)CS[C@H]12)c1csc(N)n1 | -5% (inactive) | 
CNCC(=O)N[C@@H](CCCN=C(N)N)C(=O)N[C@H](C(=O)N[C@@H](Cc1ccc(O)cc1)C(=O)N[C@H](C(=O)N[C@@H](Cc1cnc[nH]1)C(=O)N1CCC[C@H]1C(=O)N[C@@H](C)C(=O)O)C(C)C)C(C)C | -0.178% (inactive) | 
NC(=O)c1ccc[n+]([C@@H]2O[C@H](COP(=O)([O-])OP(=O)(O)OC[C@H]3O[C@@H](n4cnc5c(N)ncnc54)[C@H](O)[C@@H]3O)[C@@H](O)[C@H]2O)c1 | 6.09% [at 20.6 µM] (inactive) | 
CN(C)C=Nc1c(I)cc(I)c(CCC(=O)O)c1I | 14% (inactive) | 
CC(C)[C@@H](N)C(=O)O | -0.955% (inactive) | 
OC[C@H]1O[C@@H](O[C@H]2[C@H](O)[C@@H](O)[C@H](O)O[C@@H]2CO)[C@H](O)[C@@H](O)[C@@H]1O | -4.93% (inactive) | 
CN=C1C=CC(=C(c2ccc(N(C)C)cc2)c2ccc(N(C)C)cc2)C=C1 |  | 9.2 µM (active)
COc1cc2c(cc1OC)[C@@H](Cc1cc(OC)c(OC)c(OC)c1)[N+](C)(CCCOC(=O)CC/C=C/CCC(=O)OCCC[N+]1(C)CCc3cc(OC)c(OC)cc3[C@H]1Cc1cc(OC)c(OC)c(OC)c1)CC2 (some centres undefined) | 10.2% (inactive) | 
C=CC[N@@+]12CC[C@@]34c5ccccc5N5/C=C6/[C@H]7C[C@H]8[C@@]9(CC[N@@+]8(CC=C)C/C7=C/CO)c7ccccc7N(/C=C(/[C@@H](C[C@@H]31)/C(=C\CO)C2)[C@H]54)[C@@H]69 | 7.04% [at 20.6 µM] (inactive) | 
ClC(Cl)Cl | 1.64% (inactive) | 
